In PubChem BioAssay AID1508600 (Functional Genomics Laboratory (NCATS/FGL), 2020):
The whole screen tested about 53,000 sequences, of which about 3,700 (7%) were called active.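 The calls were made as follows: active = gene knockdowns whose robust z-score for IL-1 alpha signal is at least 2 or at most -2, so actives lie on both sides; inactive = the rest.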 Only a selection was taken, and actives are over-represented in it overall.

Assay: Components of the Cytosolic LPS Sensing Pathway: Gene Identification via Genome-wide siRNA Screen;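 also: robust z of the log signal after scaling to non-targeting control siRNA wells of the plate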
Details: RAW264.7 macrophages, IL-1a HTRF, actives lie on both sides, screened at 100 nM (by protocol), cells primed 5 h with Pam3CSK4 first
Procedure, shortened: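 Read-out: IL-1a HTRF on supernatant, divided by plate negative-control median ×100, log-transformed and converted to robust z-score. Cells were RAW264.7 given 100 nM siRNA, Pam3CSK4-primed 5 hours, then LipidA-transfected 24 hour.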

Row | Sequence | z-score
1 | CCAAGAUUGACAUCAUCCGTT against Pkn1 | -0.595 (inactive)
2 | GGUUUAUGGAGCAAGUGAUTT against Actr3 | -2.07 (active)
3 | GGUCUCCCUUCAGUAUGAGTT against Cela3b | -0.602 (inactive)
4 | GCAUUACACUUAACUGACGTT against Zfp652 | -1.28 (inactive)
5 | GCGGCCUCUUGAAUGAUUCTT against Ccndbp1 | 2.16 (active)
6 | GCUGGAUUUGGACUCUUAGTT against Vmn1r16 | 1.1 (inactive)
7 | GGUUCCAAUGCUAUUGAAUTT against Tc2n | 0.391 (inactive)
8 | GGAGAUCCGUCGAAUCAACTT against Anxa4 | 3.19 (active)
9 | GCUAAUAGUCAUUAAACUGTT against Zfp2 | 1.76 (inactive)
10 | GGAGGUCACCUUCUCAAACTT against Mrgprf | 0.374 (inactive)
11 | GGCCAGACCUUUGUGAAUGTT against Ctse | -1.96 (inactive)
12 | GGACCUUCCUACGAGAAAATT against Tm2d2 | 0.0894 (inactive)
13 | GGAAAGAGAACAUAAAAGATT against Pla2g4a | -0.995 (inactive)
14 | CGACAAGAAGACUUCGAAUTT against Mnt | -1.28 (inactive)
15 | GGAAGCAUGCAAUGAUAUUTT against 4933431E20Rik | -2.31 (active)
16 | GGAUGGUCUUAGGAUUACGTT against Fgf15 | 2.04 (active)
17 | GCCUAAAAACUCUAAAUCUTT against Mmut | -0.0189 (inactive)
18 | CCAUCAAAGUCAUCGACGGTT against Birc6 | -0.427 (inactive)
19 | GGUUAUGGUAUUAACAGGUTT against Slc17a4 | 0.112 (inactive)
20 | CUGUAUGUUAUCUCUACACTT against Olfr1513 | 0.469 (inactive)
21 | UAUUAAACUCUUGAGACCGTT against Oxa1l | -0.571 (inactive)
22 | GGCCAUUCACGUUUUACUCTT against Ric8b | -1.02 (inactive)
23 | GCCGUGAUGCCUAAAAUGCTT against Olfr543 | -0.306 (inactive)
24 | GGGAGUUUGAUUCUGACUCTT against Ank3 | -0.264 (inactive)
25 | CCUUCUAAGAGAAAAACGUTT against Eps15 | 0.198 (inactive)
26 | GGUUCUGAUAGCUCAAGAGTT against Polr2b | -1.96 (inactive)
27 | GGAAGAGGAAAUCACCACATT against Clec11a | -2.16 (active)
28 | GCGGCAUUCGUCCAAAUUGTT against Trpt1 | 0.938 (inactive)
29 | GGUACUAAAGAAAUAUCCCTT against Sirt7 | 0.736 (inactive)
30 | GCUGACUUCACAUUUGGCUTT against Mms19 | -0.24 (inactive)
